Experimental data from PubChem BioAssay.

test system: Sonic hedgehog protein (Shh); test: small-molecule binders of Shh protein, primary screen, biochemical, small-molecule microarray, 635/667 nm fluorescence (AID 1151); settings: small-molecule microarray binding, 635 nm fluorescence; higher = more signal;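 further: Shh protein binding to compounds spotted on small-molecule microarray slides; score combines spot fluorescence intensity with signal-to-noise across triplicate slides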

Row | SMILES | composite z-score
1 | CCOC(=O)C[C@H]1[C@H](OC(=O)Cc2ccc3c(c2)OCO3)[C@@H](NC(=O)Cc2ccc(OC)cc2)c2cc(OCCCO)ccc2N1C(=O)Cc1ccc(OC)cc1 | 0.106
2 | COC(=O)[C@@]1(Cc2ccccc2)[C@H]2c3cc(C(=O)N4CCCC4)n(Cc4ccc(OC)c(OC)c4)c3C[C@H]2CN1C(=O)c1ccccc1 | -0.121
3 | [N-]=[N+]=Nc1ccccc1C[C@]1(C(=O)N2CCOCC2)N=C(c2ccc(OCCCO)cc2)O[C@H]1c1ccccc1N=[N+]=[N-] | 1.76
4 | CC(C)(C)N1CC=CC23O[C@@H]4/C=C\CCCOC(=O)C4[C@H]2C(=O)N(CCCO)[C@@H]3C1=O (stereo partly specified) | 0.941
5 | COc1ccc(CCNC(=O)[C@@H]2c3ccccc3C(=O)N(Cc3ccccc3OC)[C@H]2c2ccc(CO)cc2)cc1 | 0.126
6 | NC(=O)NCC#Cc1ccc2c(c1)[C@]1(C(=O)N2)[C@H](c2ccc(OCCO)cc2)N2[C@H](c3ccccc3)[C@H](c3ccccc3)OC(=O)[C@H]2[C@@H]1C(=O)O | -0.501
7 | COc1ccc(C(=O)Nc2ccc3c(c2)[C@@]2(O[C@H](CCO)[C@@H]([Si](C)(C)c4ccc(OC)cc4)[C@@H]2C)C(=O)N3Cc2ccccc2)cc1 | 1.93
8 | COC(=O)C1=CC(CCCO)=CC(c2cccs2)N(Cc2cc3c(cc2Br)OCO3)C=C1C(=O)OC (stereo unspecified) | 0.322
9 | O=C1O[C@H](c2ccccc2)[C@H](c2ccccc2)N2[C@H]1[C@@H](C(=O)O)[C@]1(C(=O)Nc3ccc(C#CCCO)cc31)[C@H]2c1ccc(OCCO)cc1 | 0.314
10 | CCOC(=O)C[C@H]1[C@H](OC(=O)Cc2ccc3c(c2)OCO3)[C@@H](NC(=O)c2ccc3ccccc3n2)c2cc(OCCCO)ccc2N1C(=O)Cc1ccc(OC)cc1 | 0.902
11 | O=C(NC1CC1)[C@@H]1c2ccccc2C(=O)N(Cc2cc(C(F)(F)F)cc(C(F)(F)F)c2)[C@H]1c1ccc(CO)cc1 | 0.658
12 | C=C(/C(=C/C[C@@H](OC(C)=O)c1cccc(OCCO)c1)c1cnc2ccccc2c1)C(C)C | 2.05
13 | O=C1C2C=CC(C(O)c3cccs3)N(Nc3ccc([N+](=O)[O-])cc3)C2C(=O)N1c1ccccc1 (stereo unspecified) | -0.441
14 | C[N+](C)(C)CCCC[C@@H]1NC(=O)[C@H]2C[C@@H](C(=O)NCCCCCNC(=O)CS)[C@@H](c3cccc(OCCO)c3)N2C1=O | 0.602
15 | COCCOC(=O)N1C(=O)[C@@]2(c3cc(C#CCC(C(=O)OC)C(=O)OC)ccc31)[C@H](c1ccc(O)cc1)N1[C@H](c3ccccc3)[C@H](c3ccccc3)OC(=O)[C@H]1[C@@H]2C(=O)Nc1nc2ccccc2s1 | 1.77
16 | COC(=O)[C@@]1(Cc2ccc(OC)cc2)[C@H]2c3cc(C(=O)N4CCCC4)n(Cc4c(CO)[nH]cc(C)c4=O)c3C[C@H]2CN1C(=O)c1ccccc1 | -0.65
17 | O=C1C[C@]2(c3ccc([N+](=O)[O-])cc3)C(=O)N(C3CC3)c3cc(CO)ccc3[C@H]2N1C1CCCCC1 | 0.147
18 | C=C(COC)/C(=C/C[C@@H](OC(C)=O)c1ccccc1OCCO)c1cnc2ccccc2c1 | 2.29

Row | SMILES | composite z-score
19 | COCCOC(=O)N1C(=O)[C@@]2(c3cc(C#CC4(O)CCCCCC4)ccc31)[C@H](c1ccc(O)cc1)N1[C@H](c3ccccc3)[C@H](c3ccccc3)OC(=O)[C@H]1[C@@H]2C(=O)N1CCCCCCC1 | 1.09
20 | C=CCOC(=O)[C@@H]1[C@H]2C(=O)O[C@H](c3ccccc3)[C@H](c3ccccc3)N2[C@H](c2ccc(OCCOC(=O)[C@H]3C[C@H]4C(=O)N[C@@H](CCCCN(C)C)C(=O)N4[C@H]3c3ccc(O)cc3)cc2)[C@@]12C(=O)Nc1ccc(I)cc12 | 1.98
21 | COC(=O)C[C@H]1O[C@@]2(C[C@@H]1[Si](C)(C)C)C(=O)N(C)c1ccccc12 | 1.44
22 | C=CCC(OC(C)=O)[C@@H]1[C@@H](N(Cc2cc3ccccc3o2)C(=O)c2cccc3ccccc23)c2cc(OCCCO)ccc2N1C(=O)c1ccc2ccccc2n1 (stereo partly specified) | 0.151
23 | COC(=O)[C@@]1(Cc2ccc(OC)cc2)[C@H]2c3cc(C(=O)N4CCCC4)n(CCn4cc([N+](=O)[O-])nc4C)c3C[C@H]2CN1C(=O)c1ccccc1 | -0.455
24 | CCCCCC1=C2CNC(CC(C)C)(C(=O)OC)C=C2C(C)C1=O (stereo unspecified) | -0.242
25 | O=C1C=C(c2ccccc2)C(=O)C2=C1CC([C@H]1Oc3ccccc3S(=O)(=O)N3CCC[C@@H]13)=CC2 | -0.0231
26 | COCCOC(=O)N1C(=O)[C@@]2(c3cc(C#CCC(C(=O)OC)C(=O)OC)ccc31)[C@H](C(=O)Nc1nc3ccccc3s1)[C@H]1C(=O)O[C@H](c3ccccc3)[C@H](c3ccccc3)N1[C@@H]2c1ccc(O)cc1 | 1.84
27 | C=CCC(OC(C)=O)[C@@H]1[C@@H](N(Cc2ccc(-c3cccc(C(F)(F)F)c3)o2)C(=O)c2ccc(-c3ccccc3)cc2)c2cc(OCCCO)ccc2N1C(=O)c1ccc2ccccc2c1 (stereo partly specified) | 1.57
28 | Cc1ccc(S[C@]2(C(=O)NCCCN(C)C)CC(=O)N(Cc3ccccc3C(F)(F)F)[C@@H]2c2ccc(CO)cc2I)cc1 | -0.117
29 | CN(C)CCCC[C@@H]1NC(=O)[C@H]2C[C@@H](C(=O)O)[C@@H](c3ccc(O)cc3)N2C1=O | 2.17
30 | COCCOC(=O)N1C(=O)[C@@]2(c3cc(C#CCCO)ccc31)[C@H](c1ccc(OCCO)cc1)N1[C@H](c3ccccc3)[C@H](c3ccccc3)OC(=O)[C@H]1[C@@H]2C(=O)N1CCCCCCC1 | 1.97
31 | CCN(CC)c1ccc(N2CC=CC34O[C@@H]5C=CCCOC(=O)C5[C@H]3C(=O)N(C(C)CO)[C@@H]4C2=O)cc1 (stereo partly specified) | 1.53
32 | CC(C)=CCCC(C)=CC(O)C1C=CC2C(=O)NC(=O)C2N1Nc1ccc(Cl)cc1Cl (stereo unspecified) | 0.737
33 | COC(=O)[C@@]1(Cc2ccc(F)cc2)[C@H]2c3cc(C(=O)N(C)C)n(CCc4ccc(O)c(O)c4)c3C[C@H]2CN1C(=O)c1ccccc1 | -1.67
34 | N#Cc1ccc(-c2cccc(=O)o2)cc1 | 0.458
35 | COC(=O)[C@@]1(Cc2ccccc2)[C@H]2c3cc(C(=O)N(C)C)n(CCO)c3C[C@H]2CN1C(=O)c1ccccc1 | -0.611
36 | C=CCOC(=O)[C@H]1[C@@H]2C(=O)O[C@@H](c3ccccc3)[C@@H](c3ccccc3)N2[C@@H](c2ccc(OCCOC(=O)[C@@H]3C[C@@H]4C(=O)N[C@@H](CCCC[N+](C)(C)C)C(=O)N4[C@@H]3c3ccc(O)cc3)cc2)[C@]12C(=O)Nc1ccc(I)cc12 | 2.05
